Reference: publication PMC4552634, “A New Set of Chemical Starting Points with Plasmodium falciparum Transmission-Blocking Potential for Antimalarial Drug Discovery” (PLoS ONE, 2015)
Read-outs that look alike come from different tables or passages of the source. In all, about 13,000 compounds went through this assay and about 3,200 (25%) showed an effect of 50% or more. The list shows a part of the results.

Test system: P. falciparum stage V gametocytes
Set-up: BacTiter-Glo ATP luminescence viability of purified stage V gametocytes in 384-well plates, per cent inhibition versus DMSO
Conditions: 48 h, 5 µM, inhibitor

SMILES	% Inhibition [%]	% Inhibition (% Inhibition) [%]
COc1cc(CNCCCCCCNCc2cc(OC)c3ccccc3c2OC)c(OC)c2ccccc12 [TCMDC-137502]	106.1	
CCNc1cc(C(=O)N[C@@H](Cc2ccccc2)[C@H](O)CNC2(CC(C)C)CC2)cc(N2CCCCS2(=O)=O)c1 [TCMDC-135258]	-2.163	
CC(C)(C)c1nn(-c2ccccc2)c2[nH]c(=O)c(CNC3CCCCC3)cc12 [TCMDC-123551]	7.742	
CN1CCC(N2CCC(Oc3cccc(C(=O)NCCCC4CCCC4)c3)CC2)CC1 [TCMDC-124677]	58.06	
Cc1cc(C)n(-c2nc(Nc3cccc(C(F)(F)F)c3)nc(-n3nc(C)cc3C)n2)n1 [TCMDC-125770]	16.09	
CNC(=O)c1ccccc1Nc1nc(Nc2ccc(N3CCN(C)CC3)nc2)ncc1C [TCMDC-134123]	57.48	
COC(=O)c1ccc(CC(C)NCC(O)c2ccc(F)c(Cl)c2)cc1 (stereo not drawn) [TCMDC-131517]	4.686	
CCCC(C(CC1CCC(C)CC1)C(=O)NC(CCCNc1ncccn1)C(=O)Nc1nccs1)N(O)C=O (stereo not drawn) [TCMDC-138160]	11.06	
Nc1c2c(nc3ccc(NC(=O)Cc4ccccc4)cc13)CCCC2 [TCMDC-139055]	81.23	
O=C(c1cccs1)N1N=C(c2cccs2)CC1c1cccc([N+](=O)[O-])c1 (stereo not drawn) [TCMDC-123688]	10.72	
Cc1cccc2[nH]c(-c3cc(-c4cn[nH]c4)cnc3N)nc12 [TCMDC-133561]	-9.324	
O=c1cc(NCCCNCc2cccc(OC(F)(F)C(F)F)c2)[nH]c2ccccc12 [TCMDC-139419]	-24.87	
O=C(CSc1nn(-c2ccccc2)c(=S)s1)c1c[nH]c2ccccc12 [TCMDC-124894]	95.1	
COc1ccc2nc3cc(Cl)ccc3c(Nc3ccc(Sc4ccc(Nc5c6ccc(Cl)cc6nc6ccc(OC)cc56)cc4)cc3)c2c1.Cl [TCMDC-137673]	-84.83	
CCCCNCc1ccc(-c2nc(CN(Cc3ccc(Cl)c(Cl)c3)S(=O)(=O)c3ccc(NC(C)=O)cc3)cs2)cc1 [TCMDC-141597]	93.87	
O=C1COc2ccccc2N1C/C=C(\CN1CCC(c2ccccc2)CC1)c1cc(Cl)cc(Cl)c1 [TCMDC-134528]	-40.54	
OC(CNC12CC3CC(CC(C3)C1)C2)c1cccc(C(F)(F)F)c1 (stereo not drawn) [TCMDC-131509]	-56.01	
Cc1cc(NCCC(=O)NCCOc2ccccc2)nc(NCCOc2ccccc2)n1 [TCMDC-134877]	53.53	
COc1ccc(-c2cccc(NC(=O)c3cccc(C#N)c3)c2)cc1CN1CCC(O)CC1 [TCMDC-132626]	84.74	
CCCCC(=O)Nc1ccc(Nc2nc(C)cc(N3CCCC3)n2)cc1 [TCMDC-124717]	46.79	
CC(C)C[C@H](NC(=O)c1cccc(F)c1)C(=O)N[C@H](/C=N/NC(=O)c1ccccc1)CCc1ccccc1 [TCMDC-135679]	8.745	
O=C(Nc1ccc(Cl)c(C(F)(F)F)c1)N[C@H]1CCN(CCCCCNC(=O)C2CC2c2ccc(Cl)c(Cl)c2)C1 (stereo partly drawn) [TCMDC-136274]	80.05	

SMILES	% Inhibition [%]	% Inhibition (% Inhibition) [%]
O=C(Nc1cccc(CN2CCCN(Cc3ccc(O)cc3)CC2)c1)c1ccc2ccccc2c1 [TCMDC-141857]	26.89	
O=C(Nc1cccc(CN2CCCN(Cc3ccsc3)CC2)c1)c1ccc(Cl)c(Cl)c1 [TCMDC-134581]	-57.04	
Cc1ccccc1-c1cc(=O)c2cc(NC(=O)c3cccs3)ccc2o1 [TCMDC-124947]	11.18	
Cc1cc(N[C@@H](CC(C)C)C(=O)Nc2ccccc2)nc(NCC2CCCCC2)n1 [TCMDC-134921]	-51.59	
COc1cccc(NC(=O)Nc2ccc(Nc3nc(C)cc(N4CCCC4)n3)cc2)c1 [TCMDC-124957]	-12.57	
O=C(NCCCCN1CC=C(c2ccc3c(c2OCC2CC2)CCCC3)CC1)c1ccc(-c2ccc(C(F)(F)F)cc2)cc1 [TCMDC-138758]	-36.04	
O=C(NCCN1CCCCC1)c1ccc(Nc2nccc(Nc3ccc(Oc4ccccc4)cc3)n2)cc1 [TCMDC-138608]	-29.44	
O=c1[nH]c(Cc2ccccc2)nc2ccc(Cl)cc12 [TCMDC-123986]	41.17	
O=C(Nc1ccc(-c2oc(C(=O)NCCc3cccc(Cl)c3)cc2-c2ccncc2)cc1)Nc1cccc(Cl)c1 [TCMDC-135809]	-31.28	
CC1CCCCN1CCCNc1ncc2c(-c3ccc(NC(=O)Nc4cc(C(F)(F)F)ccc4F)c(F)c3)nn(C)c2n1 (stereo not drawn) [TCMDC-141608]	97.41	
CC(C)(CNC(=O)[C@@H]1CCCCN1)c1nc(-c2ccc(Cl)c(O)c2)c(-c2ccncc2)[nH]1 [TCMDC-141079]	-69.36	
c1ccc(CCNCc2ccc(-c3ccc(CNc4ccc5ncccc5c4)cc3)cc2)cc1 [TCMDC-140725]	-47.08	
O=C(O)C(F)(F)F.c1ccc2[nH]c(-c3ccc(-c4ccc(CNCC5CCCO5)cc4)s3)nc2c1 (stereo not drawn) [TCMDC-133106]	-3.113	
Cc1nc2nc(N)nc(N)c2c(C)c1Cc1ccc([N+](=O)[O-])cc1 [TCMDC-137636]	77.57	
CC(C)c1ccc(CN2CCC(NC(=O)c3ccc(-c4cccc(F)c4)s3)CC2)cc1 [TCMDC-134346]	-27.58	
Cc1cccc(C(=O)N2CCN(Cc3cccc(NC(=O)c4cccs4)c3)CC2)c1 [TCMDC-136328]	7.958	
OC(CNc1ccnc(Nc2ccccc2)n1)c1cccc(C(F)(F)F)c1 (stereo not drawn) [TCMDC-136588]	30.58	
COc1cc(C)ccc1S(=O)(=O)N1CCCCC(c2ccc(C(F)(F)F)cc2)=N1 [TCMDC-134533]	19.73	
CN1CCN(c2ccc(Nc3c(C(N)=O)cnc4cc(-c5ccoc5)ccc34)cc2C(F)(F)F)CC1.Cl [TCMDC-135443]	2.768	
Cc1nn(-c2ccnc3cc(Cl)ccc23)c(C)c1C(=O)NCc1cc(Cl)cc(Cl)c1 [TCMDC-134231]	-2.069	
Nc1nc2c(c(=O)[nH]1)CN(S(=O)(=O)c1ccc(C(=O)N[C@@H](CCC(=O)O)C(=O)O)cc1)CC2 [TCMDC-137681]	-6.076	
Oc1ccccc1CN1CCN(C(c2ccccc2)c2ccccc2)CC1 [TCMDC-124458]	18.52	

SMILES	% Inhibition [%]	% Inhibition (% Inhibition) [%]
Cc1cc2ncn(-c3nccc(NCc4ccc(F)c(C)c4)n3)c2cc1C [TCMDC-135880]	65.21	
O=c1cc(NCCCNCc2cc(C(F)(F)F)ccc2F)[nH]c2ccccc12 [TCMDC-139423]	-83.26	
COc1ccc(CC(Cc2ccc(OC)cc2)NCC(O)c2cccc(Cl)c2)cc1 (stereo not drawn) [TCMDC-131543]	12.1	
CN1CCN(c2ccc3nccc(CCN4CCC(NCc5ccc6c(n5)NC(=O)CO6)CC4)c3n2)CC1 [TCMDC-141580]	8.776	
COc1ccc2nc(-c3cccc(C)n3)nc(Nc3ccncc3)c2c1 [TCMDC-134670]	106.1	
N#Cc1ccc(-c2ccc(C(=O)NCCCCN3CCC(c4cn(CCO)c5ccccc45)CC3)cc2)cc1 [TCMDC-138836]	-28.51	
c1ccc(-c2nnc(-c3ccccn3)nc2NC2CCCCC2)cc1 [TCMDC-123764]	29.34	
COc1ccc(-c2cccc(NC(=O)c3cccs3)c2)cc1CN1CCCN(C)CC1 [TCMDC-132600]	87.2	
O=C(NCc1ccccc1)NC1CCN(c2ccnc3cc(Cl)ccc23)C1 (stereo not drawn) [TCMDC-133402]	-15.46	
O=C(NCCCCN1CCCC2c3ccc(O)cc3CCC21)c1ccc(-c2ccccc2)cc1 (stereo not drawn) [TCMDC-139083]		-83.61
COc1ccc2nc3cc(Cl)ccc3c(Nc3ccc(O)c(CN4CC5CCC(CC5)C4)c3)c2c1.Cl [TCMDC-142013]	-78.53	
CCN1CCC(NCc2ccc(-c3ccc(Cl)cc3)cc2)CC1 [TCMDC-141354]	41.97	
N#Cc1ccc(-c2ccc(C(=O)NCCCCN3CCC(c4nc5ccccc5[nH]4)CC3)cc2)cc1 [TCMDC-133362]	24.39	
O=C(Nc1cc(F)cc(-c2cccnc2)c1)c1ccc2c(=O)n(Cc3ccccc3)cnc2c1 [TCMDC-132372]	12.04	
c1ccc2[nH]c(CN(Cc3nc4ccccc4[nH]3)Cc3nc4ccccc4[nH]3)nc2c1 [TCMDC-124132]	-49.22	
COC(=O)CCCCCOc1cc(Cc2cnc(N)nc2N)cc(OC)c1OC [TCMDC-137678]	-5.017	
FC(F)(F)c1ccc2nc(-c3ccc(-c4cccc(CNCc5ccccc5)c4)cc3)[nH]c2c1 [TCMDC-132704]	67.94	
CC(C)CNC(=O)c1cncc(-c2ccc(CNCCCc3ccccc3)cc2)c1 [TCMDC-134247]	-10.62	
O=C(Cc1c[nH]cn1)Nc1cccc(-c2ccc(-c3nc4cc(C(F)(F)F)ccc4[nH]3)s2)c1 [TCMDC-136945]	84.53	
Cc1[nH]c(C)c(-c2ccc(OCc3ccc(F)cc3)cc2)c(=O)c1Br [TCMDC-138928]	4.156	
CC(C)(C)c1ccc(C(=O)N2CCC3(CC2)C(=O)N(CC(=O)NCC2CCCO2)CN3c2ccccc2)cc1 (stereo not drawn) [TCMDC-125172]	-58.74	
Cc1cccc(C)c1NC1=NC(=S)N(c2cccc(Cl)c2)C12CCC(C(C)(C)C)CC2 (stereo not drawn) [TCMDC-124101]	-11.15	
